Screening data as filed in PubChem BioAssay.
L3MBTL1 block = blocks human L3MBTL1 | AlphaScreen L3MBTL1–H3K9me1 peptide binding | Q9Y468 | hit rate 0.66% among 230,000 | Potency, µM (titrated, usually from 57.1 µM), actives largely listed as inhibitors; further: nearly all actives have a fitted effect of over 60% in size
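Displacement of a biotinylated histone H3(1-15) peptide monomethylated at Lys9 (75 nM) from L3MBTL1 (50 nM) was measured by AlphaScreen after a 30 min room-temperature compound incubation; cefsulodin titration served as intraplate control.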
HP1b chromo inh = HP1-beta chromodomain-methylated histone interaction inhibition | AlphaScreen HP1-beta / biotin-H3K9me3 peptide binding | hit rate 0.56% among 390,000 | P83916 | AID 540317 | Potency, µM (series often up to 114 µM), actives largely listed as inhibitors; further: nearly all actives have a fitted effect of over 70% in size
Target sequence (P83916 whole entry, looked up): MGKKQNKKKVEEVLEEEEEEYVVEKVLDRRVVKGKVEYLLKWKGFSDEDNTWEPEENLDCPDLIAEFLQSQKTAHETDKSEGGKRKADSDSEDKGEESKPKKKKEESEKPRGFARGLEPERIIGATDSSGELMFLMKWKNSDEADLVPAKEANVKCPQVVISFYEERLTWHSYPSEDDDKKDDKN
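HP1-beta protein (50 nM final) preincubated 30 min at room temperature with biotinylated H3(1-18)K9me3 peptide (50 nM) in PBS pH 7.4, 0.01% Tween-20, then compound added for 30 min. AlphaScreen streptavidin donor/nickel chelate acceptor beads (10 ug/mL final), 30 min dark, luminescence read.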
JMJD2A Tudor inh = inhibitors of human JMJD2A Tudor domain; O75164; AlphaScreen JMJD2A-Tudor / H3K4me3 peptide binding; Potency, µM (series often up to 114 µM), hits mostly inhibitors; hit rate 4.4% among 390,000; AID 504339; further: nearly all actives have a fitted effect of over 50% in size
G9a block = blocks human histone lysine methyltransferase G9a. G9a H3K9 monomethylation, AlphaScreen, 2 h. Potency, µM (titrated, usually from 102 µM), hits mostly inhibitors. hit rate 8.8% among 350,000. AID 504332; further: nearly all actives have a fitted effect of over 75% in size
Target sequence (Q96KQ7 913-1193 limits assumed): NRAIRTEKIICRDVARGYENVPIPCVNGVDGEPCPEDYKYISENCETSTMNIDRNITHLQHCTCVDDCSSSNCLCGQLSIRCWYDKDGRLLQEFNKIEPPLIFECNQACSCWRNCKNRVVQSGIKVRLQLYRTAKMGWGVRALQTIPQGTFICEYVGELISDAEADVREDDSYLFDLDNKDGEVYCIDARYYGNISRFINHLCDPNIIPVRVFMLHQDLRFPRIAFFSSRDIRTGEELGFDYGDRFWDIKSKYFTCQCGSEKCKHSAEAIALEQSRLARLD
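Chemiluminescent proximity detection of H3K9 monomethylation, read after 10 min bead incubation in the dark. Reaction: 20 nM G9a, 500 nM biotin-H3K9 peptide, 20 uM SAM cofactor, 2 h, room temperature, following 15 min enzyme-compound preincubation.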
BAZ2B block = blocks human BAZ2B | Q9UIF8 | Potency, µM (top dose mostly 114 µM), actives largely listed as inhibitors | AlphaScreen BAZ2B-H3K14Ac peptide displacement | hit rate 4.4% among 360,000 | AID 504333; further: nearly all actives have a fitted effect of over 60% in size
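Inhibition is scored as reduced AlphaScreen emission. The BAZ2B/b-H3(5-23)K14Ac complex (50 nM each) in PBS pH 7.4, 0.01% Tween-20 meets compound (up to 110 uM) for 30 min at RT before bead addition.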
Large screens that a line does not name were inactive. Hits are enriched below; roughly 11% of the tested compounds scored in any of these assays. The call rests on the fitted dose curve; in most records, active means well fitted inhibition curve with a large enough effect; inconclusive means small, poorly fitted or top-dose-only effect; inactive means no such curve, though single readings can be large or run the other way.

CCCC(c1nnnn1CC(=O)OCC)N(Cc1cc2c(C)cc(C)cc2[nH]c1=O)C1CCCC1 (centres undefined)	G9a block 28µM
Cc1cc(C(=O)OCC(=O)c2ccc(Cl)c([N+](=O)[O-])c2)c2cccc(C)c2n1	L3MBTL1 block inconclusive, JMJD2A Tudor inh 22µM, G9a block inconclusive, BAZ2B block inconclusive
COc1cc(OC)c(C2=NOC(C(=O)Nc3ccc4c(c3)OCO4)C2)cc1Cl (centres undefined)	G9a block 39.8µM
COc1cc(-c2nc3cnccn3c2Nc2ccccc2)ccc1O	G9a block inconclusive
CCOc1ccc(C(=O)N(Cc2ccc(C(C)C)cc2)Cc2ccco2)cc1	none (no result: L3MBTL1 block)
CN(/N=C/c1ccc2c(c1)OCO2)c1ccccc1	JMJD2A Tudor inh inconclusive, G9a block 10µM, BAZ2B block 28µM
COc1ccc(CCNC(=O)c2ccc3c(c2)CCN3S(=O)(=O)c2ccc(Cl)cc2)cc1	none (no result: L3MBTL1 block)
CC(/C=C1\SC(=S)N(NS(=O)(=O)c2ccccc2)C1=O)=C\c1ccccc1	JMJD2A Tudor inh inconclusive, G9a block 16µM, BAZ2B block 45µM
CC(=O)c1ccc(NC(=S)NC(=O)/C=C/c2ccccc2)cc1	none (no result: G9a block)
Cc1ccc(-n2c(=O)c3c(c4cc(C)ccc4n3C)n(CC(=O)N3CCCC3)c2=O)cc1	none (no result: L3MBTL1 block)
CCC1CCc2nc3sc(C(=O)Nc4ccc(C)cc4C)c(N)c3cc2C1 (centres undefined)	none (no result: L3MBTL1 block)
Cc1ccc(NC(=O)Cn2nc(C)c3nn(-c4ccc(Cl)cc4)c(C)c3c2=O)cc1F	none (no result: L3MBTL1 block)
O=C1c2cccc3c2[C@@H](CCC3)CN1[C@@H]1CN2CCC1CC2	none (no result: L3MBTL1 block, HP1b chromo inh, JMJD2A Tudor inh, BAZ2B block)
Cc1cc2nc(-c3ccc(OCc4ccc(F)cc4)cc3)cc(C(F)(F)F)n2n1	none (no result: L3MBTL1 block)
Cc1ccccc1C(=O)/C=C1/c2ccccc2CC(C)(C)N1C	BAZ2B block 50µM
CCC1CCCCN1CCCCOc1cccc(Cl)c1 (centres undefined)	HP1b chromo inh inconclusive, JMJD2A Tudor inh 17.8µM, BAZ2B block inconclusive (no result: L3MBTL1 block)
Cc1ccc(CNC(=O)c2ccc3nc(SCc4ccc(F)cc4)[nH]c3c2)cc1	HP1b chromo inh inconclusive, JMJD2A Tudor inh 7.94µM, G9a block 7.94µM, BAZ2B block 39.8µM (no result: L3MBTL1 block)
CSCC[C@H](NS(=O)(=O)c1ccc(C(C)=O)cc1)c1nnc2ccccn12	G9a block 44.7µM, BAZ2B block 56.2µM (no result: L3MBTL1 block)
CCN1CCN(c2ccc(S(=O)(=O)N3CCCCC3)cc2NC(=O)/C=C/c2ccc(F)cc2)CC1	G9a block 1.26µM
CCCc1cc(=O)[nH]c(SCC(=O)c2ccc(S(=O)(=O)N3CCCC3)cc2)n1	G9a block 50.1µM
O=C(Cn1c(=O)n(CCc2ccccc2)c(=O)c2cccnc21)Nc1ccc(F)cc1	none (no result: L3MBTL1 block)
Cn1c(C(=O)Nc2cccc(Cl)c2)cc2c(=O)n(C)c3ccccc3c21	none (no result: L3MBTL1 block)
CN(C)c1ccc(C(CNS(=O)(=O)c2ccc(F)cc2)c2c[nH]c3ccccc23)cc1 (centres undefined)	L3MBTL1 block inconclusive, HP1b chromo inh inconclusive, JMJD2A Tudor inh 25µM, G9a block 10µM, BAZ2B block 18µM
CCN(CC)C(=O)c1sc(NC(=O)c2ccncc2)c(C(=O)OC)c1C	G9a block inconclusive
N/C(=N\OC(=O)/C=C/c1ccccc1Cl)c1ccccn1	BAZ2B block 79µM (no result: L3MBTL1 block)
CC1CCCN(CCOc2ccc(Br)cc2)C1 (centres undefined)	JMJD2A Tudor inh 20µM, G9a block 10µM, BAZ2B block inconclusive
COc1cc(C(=O)NCC(=O)Nc2c(C)cccc2C)ccc1OCC(=O)N1CCOCC1	none (no result: G9a block, BAZ2B block)
O=C(Nc1nc2n(n1)C(c1ccccc1)C=C(c1ccc(Cl)cc1)N2)c1ccco1 (centres undefined)	JMJD2A Tudor inh inconclusive, G9a block inconclusive, BAZ2B block 79µM (no result: L3MBTL1 block)
O=C(CNC(=O)c1ccccc1)OCC(=O)c1ccc2ccccc2c1	none (no result: L3MBTL1 block, G9a block, BAZ2B block)
COCCOC(=O)c1c(C)oc2c1cc(NS(=O)(=O)c1ccc(Cl)c(C)c1)c1ccccc12	none (no result: L3MBTL1 block)
CCCCn1c(N)c(N(CCOC)C(=O)c2ccc(N3C(=O)CCC3=O)cc2)c(=O)[nH]c1=O	none
C#CCOCCOCCOCCNc1nc(N2CCN(C(=O)[C@H]([C@@H](C)CC)n3cc([C@@H](N)Cc4ccc(O)cc4)nn3)CC2)nc(N2CCN(C(=O)[C@H]([C@@H](C)CC)n3cc([C@@H](N)Cc4ccc(O)cc4)nn3)CC2)n1	JMJD2A Tudor inh inconclusive, BAZ2B block 50µM
CCN1CCN(Cc2c(O)ccc3c2O/C(=C\c2ccc(C)cc2)C3=O)CC1	BAZ2B block inconclusive
CCOC(=O)C1CCCN(Cc2ccccc2C)C1 (centres undefined)	HP1b chromo inh inconclusive, JMJD2A Tudor inh 5.01µM, G9a block 2.51µM, BAZ2B block 70.8µM (no result: L3MBTL1 block)
COc1ccc(/C=C/C(=O)NC(=S)NNC(=O)c2ccco2)cc1	G9a block 13µM
CCOc1ccc2nc(NC(=S)NCc3ccccc3)sc2c1	HP1b chromo inh inconclusive, G9a block 7.1µM (no result: L3MBTL1 block)
CN(CCCS(=O)(=O)[O-])c1ccc(/C=C/c2ccc3ccccc3[n+]2C)cc1	JMJD2A Tudor inh inconclusive, G9a block 32µM, BAZ2B block inconclusive (no result: L3MBTL1 block)
CCCCCCSc1cccc(-c2nc3ccc(Cl)cn3c2NCc2ccccc2)c1	none
CCC1CCC(N2CCN(c3ccc([N+](=O)[O-])cc3)CC2)CC1 (centres undefined)	JMJD2A Tudor inh inconclusive, BAZ2B block 70.8µM (no result: G9a block)
O=C(CSc1nc(NS(=O)(=O)c2ccccc2)cc(=O)[nH]1)Nc1ccccc1Cl	BAZ2B block inconclusive (no result: L3MBTL1 block)
O=C(O)C(=O)/C(=C\c1cccc2ccccc12)c1ccc2ccccc2n1	none (no result: L3MBTL1 block)
Cc1ccsc1/C=N/Nc1nc2ccccc2[nH]1	JMJD2A Tudor inh inconclusive
Cn1cccc1Cc1nnc(SCC(=O)NC2CCCCC2)n1CCc1ccccc1	JMJD2A Tudor inh inconclusive, G9a block 45µM
COc1ccc(Nc2ncc3c(n2)CCN(Cc2cccc(F)c2F)C3)c(OC)c1	JMJD2A Tudor inh inconclusive, BAZ2B block inconclusive (no result: L3MBTL1 block)
COCCN1C=C2C(=O)C(C)(OC(=O)CCC(=O)OC)C(=O)C(Br)=C2C=C1c1ccc(OC)cc1 (centres undefined)	JMJD2A Tudor inh inconclusive (no result: L3MBTL1 block, G9a block, BAZ2B block)
COc1ccc(NC(=O)N2CCc3c([nH]c4ccc(OC)cc34)C2c2ccc(OC)cc2)cc1 (centres undefined)	JMJD2A Tudor inh inconclusive, G9a block inconclusive, BAZ2B block inconclusive (no result: L3MBTL1 block)
